Data on 46 compounds can be found in paper PMC4336329 (PLoS ONE, 2015).

The structures appear in SMILES notation. In all, about 310,000 compounds went through this assay and about 14,000 (4.5%) showed an effect of 50% or more. Effects have a minus sign here. Only a selection was taken, and strong results are over-represented in it overall.
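Further: peak tail current of the secondary pulse compared with the same well before compound.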

In the assay the target is human ether-à-go-go-related gene (hERG) potassium channel (human, UniProt Q12809). The assay is described as follows: primary screen, population patch clamp on CHO cells stably expressing hERG; higher = less effect of the substance.
Chain of human ether-à-go-go-related gene (hERG) potassium channel (Q12809 whole entry, looked up): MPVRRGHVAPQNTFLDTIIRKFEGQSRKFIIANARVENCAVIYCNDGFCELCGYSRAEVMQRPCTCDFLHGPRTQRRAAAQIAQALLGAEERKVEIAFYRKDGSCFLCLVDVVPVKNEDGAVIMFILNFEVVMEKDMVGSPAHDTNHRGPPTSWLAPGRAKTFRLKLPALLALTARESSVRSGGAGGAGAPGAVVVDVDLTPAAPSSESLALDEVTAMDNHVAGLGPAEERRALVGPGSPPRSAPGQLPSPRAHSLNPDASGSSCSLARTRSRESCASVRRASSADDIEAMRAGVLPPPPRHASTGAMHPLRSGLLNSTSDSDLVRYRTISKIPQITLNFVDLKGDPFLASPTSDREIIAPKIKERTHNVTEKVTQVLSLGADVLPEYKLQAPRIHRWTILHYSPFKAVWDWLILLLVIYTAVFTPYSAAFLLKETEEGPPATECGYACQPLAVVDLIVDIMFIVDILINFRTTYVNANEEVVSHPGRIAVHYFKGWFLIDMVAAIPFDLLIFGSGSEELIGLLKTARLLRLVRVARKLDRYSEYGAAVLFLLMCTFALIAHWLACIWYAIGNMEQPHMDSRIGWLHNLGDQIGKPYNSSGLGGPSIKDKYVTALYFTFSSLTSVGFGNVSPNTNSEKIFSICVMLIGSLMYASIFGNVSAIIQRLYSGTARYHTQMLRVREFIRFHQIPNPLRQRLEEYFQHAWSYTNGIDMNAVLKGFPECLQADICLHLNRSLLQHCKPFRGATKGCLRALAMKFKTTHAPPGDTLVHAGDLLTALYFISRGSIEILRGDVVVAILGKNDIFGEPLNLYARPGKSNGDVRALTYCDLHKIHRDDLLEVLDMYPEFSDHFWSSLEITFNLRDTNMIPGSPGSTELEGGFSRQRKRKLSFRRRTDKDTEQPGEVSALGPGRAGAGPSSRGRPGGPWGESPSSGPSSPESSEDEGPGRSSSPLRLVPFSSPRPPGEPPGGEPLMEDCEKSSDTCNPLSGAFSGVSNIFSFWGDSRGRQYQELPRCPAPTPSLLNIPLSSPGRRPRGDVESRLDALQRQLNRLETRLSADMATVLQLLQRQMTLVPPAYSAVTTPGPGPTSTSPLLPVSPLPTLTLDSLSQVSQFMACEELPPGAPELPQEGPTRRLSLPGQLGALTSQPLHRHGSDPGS
Consider `CCOC(=O)c1sc2ncn(C(CC)C(=O)OCC)c(=O)c2c1C` (stereo not shown), for which the “hERG current change (%, negative = inhibition) at 10uM” value was determined as 1.12%.
Then `O=C1CC(c2ccccc2)SC(N(c2ccccc2)c2ccccc2)=N1` (stereo not shown), with -0.167%.
Consider `Cc1nc(NCCN)c(C#N)c2c1COC(C)(C)C2`, for which the “hERG current change (%, negative = inhibition) at 10uM” value worked out at 16%.
For `COc1ccc(N(CC(O)Cn2c(C)nc3ccccc32)S(=O)(=O)c2ccc(C)cc2)cc1` (stereo not shown) the value was -11.5%.
Turning to `COCCn1c(=N)c(C(=O)NCCc2ccc(OC)cc2)cc2c(=O)n3cccc(C)c3nc21`, the “hERG current change (%, negative = inhibition) at 10uM” value is listed as -84.8%.
Then `CCN1CCN(c2nc(Nc3cccc(OC)c3)nc(N)c2[N+](=O)[O-])CC1`, with -73.3%; and `O=C1NCCCc2nc(Oc3ccccc3)sc21`, with 0.239%.
As to `CCOC(=O)C1Sc2[nH]c(=O)sc2C(c2ccc(Cl)cc2)C1C(=O)OCC` (stereo not shown), the “hERG current change (%, negative = inhibition) at 10uM” value was -1.1%.
For `Cc1oc(-c2cccc(Cl)c2)nc1CN1CCCC(C(=O)NCc2ccco2)C1` (stereo not shown) the value was -73%; for `CN(Cc1cnccn1)C(=O)C1CCC(=O)N(CCc2ccc(Cl)cc2)C1` (stereo not shown), -67.9%; for `CCN(CC)CCNC(=O)c1cn(CC)c2ccc(S(=O)(=O)N3CCOCC3)cc2c1=O`, 14.6%.
Consider `c1ccc(-c2cc3c(nn2)CCc2nonc2-3)cc1`, for which the “hERG current change (%, negative = inhibition) at 10uM” value was determined as 0.384%.
Consider `O=C1CC2(CCN(C(=O)c3ccccc3Br)CC2)Oc2ccccc21`, for which the “hERG current change (%, negative = inhibition) at 10uM” value was -76.9%.
For `O=C(O)c1ccc(COc2ccccc2/C=C2\NC(=O)N(Cc3ccccc3)C2=O)cc1` the value was 24.5%.
Consider `COc1ccc(CN2C(=O)CCC(C(=O)O)C2c2ccccc2)cc1` (stereo not shown), for which the “hERG current change (%, negative = inhibition) at 10uM” value was 25.6%.
Then `CC(=O)N1CCCc2ccccc21`, with 15.5%.
For `CCOc1ccc2[nH]c3c(N4CCC5(CC4)OCCO5)ncnc3c2c1`, the “hERG current change (%, negative = inhibition) at 10uM” value is on record as 5.84%.
For `CCN(CC)CCN(C)Cc1nc(C(c2ccccc2)c2ccccc2)no1` the value was -57.7%.
For `N#C/C(=C\c1ccc(OCc2ccc(Br)cc2)cc1)C(=O)Nc1cccc(C(=O)O)c1` the value was 17.8%.
For `CNS(=O)(=O)c1cccc(C(=O)NCC(c2cccs2)N(C)C)c1` (stereo not shown), the “hERG current change (%, negative = inhibition) at 10uM” value was -5.25%.
Then `COc1cc(/C=N/N2CCN(c3ccccc3OC)CC2)ccc1OC(C)=O`, with 17.2%; and `c1coc(CSc2ncnc3c2oc2ccccc23)c1`, with 13.9%.
Then `Cn1c(O)c(C=NCCN2CCNCC2)c(=O)[nH]c1=O`, with 13.6%; and `CCOc1ccc(NC(=O)CN(C)C(=O)C2CCN(C(=O)c3ccc(Cl)cc3)CC2)cc1OCC`, with -48.1%; and `Cc1cc(C)cc(NC(=O)c2ccc(S(=O)(=O)C(F)F)cc2)c1`, with -29.7%.
With `Cc1ccc2nc(NC(=O)/C=C/c3ccc4c(c3)OCO4)sc2c1`, the “hERG current change (%, negative = inhibition) at 10uM” value is recorded as 14.8%.
For `O=C(OCC(=O)N(CCc1ccccc1)Cc1ccccc1)c1ccccc1[N+](=O)[O-]` the value was 1.95%.
Then `Cc1ccc(OCCOc2cccc(Br)c2)c([N+](=O)[O-])n1`, with 0.558%.
Consider `CSc1cccc(CN2CCN(CCC(C)C)C(CCO)C2)c1` (stereo not shown), for which the “hERG current change (%, negative = inhibition) at 10uM” value is -33.2%.
For `CCN(CC)c1ccc(S(=O)(=O)N2CCCCC2)cc1NC(=O)C1CCC1` the value was -15.3%; for `COc1ccccc1CNC(=O)Cn1c(=O)oc2cc(Cl)ccc21`, 0.41%; for `CC(=O)N1N=C(c2cccc(NS(C)(=O)=O)c2)CC1c1ccc2c(c1)OCO2` (stereo not shown), -59.2%.
Take `O=C(CN1C(=O)/C(=C/c2ccccc2)SC1=S)Nc1ncc(Cc2ccccc2)s1`: the “hERG current change (%, negative = inhibition) at 10uM” value was 7.31%.
Then `O=C(Nc1ccccc1)c1nccn1Cc1ccc(F)cc1`, with -10.9%; and `Cc1c(C(C)C)c(=O)n(-c2ccc(S(=O)(=O)N3CCOCC3)cc2)n1C`, with 17.4%.
For `Cc1ccc(OCc2nc(-c3ccccn3)n[nH]2)cc1` the value was -15.7%; for `COc1ccc(/C=C2\SC(=O)N(CCC(=O)NCCCn3ccnc3)C2=O)cc1`, -43.2%.
For `COc1ccccc1-[n+]1c(C)cc(/C=C2\Sc3ccccc3N2C)cc1C.[I-]` the value was -69.6%.
Regarding `COc1ccc(CNC(=O)Cn2nc([N+](=O)[O-])c(Br)c2C)cc1OC`, the “hERG current change (%, negative = inhibition) at 10uM” value was -10.2%.
Consider `Cc1cc2cc(CN(Cc3ccco3)C(=O)NCc3ccccc3)c(=O)[nH]c2cc1C`, for which the “hERG current change (%, negative = inhibition) at 10uM” value is given as -6.54%.
With `CC(=O)NCCn1c(SCc2cc(=O)n3cc(Cl)ccc3n2)nc2ccccc2c1=O`, the “hERG current change (%, negative = inhibition) at 10uM” value was -50.7%.
Then `Cc1cc(Cl)c(S(=O)(=O)Nc2ccc(Cl)cn2)cc1OCC(N)=O`, with -2.03%.
On to `O=C(NCc1n[nH]c(=S)n1-c1ccc(Cl)c(Cl)c1)c1ccc(S(=O)(=O)N2CCOCC2)cc1`, for which the “hERG current change (%, negative = inhibition) at 10uM” value is on record as 14.5%.
For the compound `COC(=O)C1CN(C(=O)C(C)Oc2cccc(C)c2C)c2ccccc2O1` (stereo not shown), the “hERG current change (%, negative = inhibition) at 10uM” value came out at -8.63%.
For `COc1ccc(C(C(O)C(=O)c2c[nH]c3ccccc23)N2CCN(c3ccc(OC)cc3)CC2)cc1` (stereo not shown) the value was -7.36%; for `O=C(NCc1ccco1)c1ccc(OCC2CCCO2)cc1` (stereo not shown), -23.2%.
